# Laboratory results taken from PubChem BioAssay AID1239 (SRMLSC, 2008).
# About 3,100 (1.6%) of roughly 190,000 compounds were called active. For the sample, actives were picked, then their nearest neighbours and some compounds at random. Values without a mark were called inactive. Cut-off read from the data, not from the text of the source: active = fold change above about 3.3; inconclusive = no clear call, values can overlap the other calls; inactive = below that.
# Assay: activators of NF-kB expression in neurons, primary screen, cell-based, HTS (AID 1239)
# Details: human neuronal cells, NF-kB reporter expression; at 12.5 µM; active compounds read high
row,Compound,fold change
1,CCCn1c(NC(=O)C23CC4CC(CC(O)(C4)C2)C3)nc2ccccc21,0.92
2,C/C(=N\NC(=O)c1ccccc1C)c1ccc(N2CCOCC2)cc1,1.09
3,COc1ccc(-c2csc(Nc3ccccn3)n2)cc1,7.56 (active)
4,C=C1c2cc(CC)ccc2NC(=O)N1c1ccc(C)cc1,1.19
5,COc1cccc(NC(=S)N(Cc2ccc(C)cc2)Cc2ccccn2)c1,1.01
6,COCCNC(=O)C(c1ccc(O)cc1)N(C(=O)CCC(=O)Nc1nccs1)c1ccc(C)cc1 (stereo unspecified),0.99
7,O=c1oc2c(CN3CCCCC3)c(O)ccc2c2c1CCCCC2,1.01
8,COc1ccccc1-c1cc(C(=O)NCCCn2ccnc2)no1,1.28
9,COc1ccc(NC(=O)c2ccc(OC)cc2)cc1,4.29 (active)
10,Clc1ccc2nc(CSc3ccccc3)cn2c1,3.83 (active)
11,c1ccc(-n2ncc3c(N4CCCC4)ncnc32)cc1,5.1 (active)
12,COc1ccc(-c2csc(Nc3ccc(O)cc3)n2)cc1,8.49 (active)
13,CC(C)(C)n1ncc2c(=O)n(Cc3ccc(Cl)cc3)cnc21,1.03
14,CCOc1ccc2nc(SC(CC)C(=O)Nc3cc(C)on3)sc2c1 (stereo unspecified),0.94
15,CCCCCCCCC(=O)NCCOc1ccccc1,1.12
16,COc1ccc(OC)c(C(=O)c2ccc(C(=O)N3CCN(Cc4csc(C)n4)CC3)cc2)c1,1.07
17,Cc1ccc(-n2c(C)cc(C(=O)CSc3nnc4ccccn34)c2C)cc1,3.7 (active)
18,CCn1c(SCC(=O)N(C)C2CCS(=O)(=O)C2)nnc1-c1cccs1 (stereo unspecified),1.03
19,CCOc1ccc(C(C)=O)cc1CSc1nnc(-c2ccncc2)n1CCOC,0.95
20,O=C(O)CSCc1nc2ccccc2s1,0.98
21,COCCN(C(=O)CCC(=O)Nc1nccs1)C(C(=O)NC(C)(C)C)c1ccc(Cl)cc1 (stereo unspecified),1.27
22,COc1ccc(C(=O)NC(=S)Nc2ccc(N3CCCC3)cc2)cc1OC,0.99
23,C(=N\Nc1ccc2ccccc2n1)/c1ccc2c(c1)OCO2,1.78
24,Cc1cccc2c(=O)n3c(nc12)CCCCC3,1.11
25,Cn1cnc(C(F)(F)F)c1-c1ccc([N+](=O)[O-])cc1,1.2
26,CC(C)C(=O)Nc1c(C(=O)c2ccc(F)cc2)oc2ccccc12,0.89

row,Compound,fold change
1,N#CCC(=O)N/N=C/c1ccc(SCC(=O)Nc2ccccc2)o1,1.28
2,CCCCC(CC)CNC(=O)C(=O)C1C(=O)Nc2ccccc21 (stereo unspecified),1.17
3,Cc1cc(NC(=O)Nc2ccccc2[N+](=O)[O-])no1,1.12
4,C=CCNC(=O)CC12CC3CC(C1)CC(CC(=O)NCC=C)(C3)C2,1.38
5,COc1cccc(C(=O)NNC(=O)c2ccccc2Br)c1,1.05
6,COc1ccc(OC)c(Nc2nc(-c3ccc(O)c(O)c3)cs2)c1,1.32
7,CCN(CC(=O)NCc1cccs1)C(=O)c1ccccc1F,1.01
8,C/C(=N/OC(=O)c1cccc(C(F)(F)F)c1)c1cnccn1,1.18
9,CCC(CC)NC(=O)CSc1nnc(-c2c[nH]c3ccccc23)o1,1.09
10,CCn1c(CSCc2c(Cl)cccc2Cl)n[nH]c1=S,1.06
11,CCOc1ccc2nc(Nc3nc4ccc(NC(C)=O)cc4s3)sc2c1,0.85
12,CC(=O)Nc1cccc(C(=O)Nc2nc(C)cs2)c1,1.22
13,COc1ccc(CNC(=O)COC(=O)/C=C/c2ccc(S(=O)(=O)N3CCOCC3)cc2)cc1,1
14,O=C(COc1ccc(Cl)cc1)NCc1nnc(SCC(=O)NCC2CCCO2)o1 (stereo unspecified),1.01
15,C/C(=N\NC(=S)NCc1ccccc1)C1CCCCC1,1.07
16,O=C1c2ccccc2C(=O)N1CCC(O)C[N+](=O)[O-] (stereo unspecified),0.98
17,Cc1ccccc1C(=O)Nc1ccc(N2CCCCCC2)cc1,3.92 (active)
18,C=C(C)CNC(=S)N/N=C/c1ccccc1OCC(=O)O,1.35
19,O=C(CSc1cccc[n+]1[O-])c1ccc(-c2ccccc2)cc1,2.45
20,O=C(NC(=S)Nc1cccc(-c2ccc(CO)o2)c1)c1cccs1,10.1 (active)
21,Cc1cccc(CSc2nnc(NC(=O)CSc3nnc(C)s3)s2)c1,1.18
22,COc1ccc(C2CC(c3cccs3)=NN2c2ccccc2)cc1 (stereo unspecified),1.15
23,Cc1csc(NC(=O)Nc2ccccc2[N+](=O)[O-])n1,3.38 (active)
24,COc1ccc(CCNc2nc(-c3cccc(NC(C)=O)c3)cs2)cc1OC,0.5
25,Cc1ccc(-c2nc3ccccc3[nH]2)cc1N,6.83 (active)
